# Screening data deposited in PubChem by National Center for Advancing Translational Sciences (NCATS).
# An excerpt weighted towards active compounds, which were near 1.2% of everything screened.
# PKM2 act = qHTS Assay for Activators of Human Muscle isoform 2 Pyruvate Kinase; actives 0.34% (n = 260,000); Potency, µM (doses to about 57.5 µM), hits mostly activators; purified PKM2, Kinase-Glo ATP luminescence, activation; response scale: 0% is enzyme alone, no compound; also: nearly all actives have a fitted effect of over 55% in size
#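 Kinase-Glo luminescence reports ATP generated from ADP (0.1 mM) and PEP (0.5 mM) by purified hPK-M2 after 1 h at room temperature, pH 7.2 imidazole buffer; intermediate enzyme activity allows detecting inhibitors and activators.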
# TrxR1 substrate = qHTS Assay for Substrates of Mammalian Selenoprotein Thioredoxin Reductase 1 (TrxR1): qHTS; purified TrxR1 substrate turnover, NADPH consumption readout; Potency, µM (top dose mostly 114 µM); actives 0.01% (n = 390,000); AID 588456, 2011; also: nearly all actives have a fitted effect of over 50% in size
#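 Rat TrxR1, dispensed at 90 nM, was prereduced with 400 uM NADPH (final) for 5 min at ~22 deg C, then incubated with compound 15 min before 400 uM selenite. A first-read NADPH fluorescence drop versus no-compound background flagged substrates.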
# GALK inh = qHTS Assay for Inhibitors of Human Galactokinase (GALK); Purified GALK, Kinase-Glo residual ATP luminescence; actives 0.007% (n = 270,000); P51570; Potency, µM (highest dose often 57.5 µM), most hits filed as inhibitors
#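 Compounds were pin-transferred into ATP buffer (35 uM final), then GALK plus galactose (5 nM, 100 uM final) was added. After 1 h at room temperature, Kinase-Glo Plus was added and luminescence read after 10 min.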
# rTrxR1 inhibitor = qHTS Assay for Inhibitors of Mammalian Selenoprotein Thioredoxin Reductase 1 (TrxR1): qHTS | AID 588453, 2011 | actives 1% (n = 390,000) | Thioredoxin reductase 1, cytoplasmic (Rattus norvegicus), O89049 | recombinant rTrxR1, NADPH fluorescence consumption, selenite substrate | Potency, µM (series often up to 114 µM), actives largely listed as inhibitors; also: nearly all actives have a fitted effect of over 65% in size
#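 Rat TrxR1 (90 nM in the dispensed reagent) was pre-reduced with 400 uM NADPH for 5 min at room temperature, then incubated with compound for 15 min. After 400 uM selenite was added, NADPH fluorescence (Ex 340/Em 450 nm) was followed for 8 min.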
# PI4K2A inh = qHTS for small molecular inhibitors of PI4K2A. purified PI4K2A, ADP-Glo luminescence, 1 h; hits give low values. actives 0.13% (n = 420,000). AID 1346378, 2018. activity change, negative = inhibition, % at 76.9 µM. Phosphatidylinositol 4-kinase type 2-alpha (Homo sapiens), Q9BTU6; in the data active = activity change below about -50%; inconclusive = mostly about -30% to -49%
# Target sequence (Q9BTU6 whole entry, looked up): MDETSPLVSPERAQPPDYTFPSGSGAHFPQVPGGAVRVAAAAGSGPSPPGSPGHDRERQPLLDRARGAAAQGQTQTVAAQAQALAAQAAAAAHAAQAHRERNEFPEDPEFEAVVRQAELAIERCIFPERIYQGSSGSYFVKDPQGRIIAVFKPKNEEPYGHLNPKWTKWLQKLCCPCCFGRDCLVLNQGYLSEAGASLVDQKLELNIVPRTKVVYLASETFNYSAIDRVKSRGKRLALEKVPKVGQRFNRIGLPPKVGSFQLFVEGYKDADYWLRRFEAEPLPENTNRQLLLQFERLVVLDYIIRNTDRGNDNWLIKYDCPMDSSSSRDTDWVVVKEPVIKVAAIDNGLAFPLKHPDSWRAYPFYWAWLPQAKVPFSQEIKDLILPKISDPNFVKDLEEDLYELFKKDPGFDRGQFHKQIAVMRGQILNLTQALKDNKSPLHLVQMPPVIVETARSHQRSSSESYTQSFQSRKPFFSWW
#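 PI4K2A activity was measured by ADP-Glo luminescence: enzyme (4 ug/mL stock) and phosphatidylinositol (1.2 mM stock) in Tris pH 7.5/MgCl2/EGTA/Triton X-100 buffer were reacted with ATP (300 microM stock) for one hour at ambient temperature.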
# Hits are given with their value; n = inactive; u = inconclusive; x = no result given; [ ] = dose if it differs, or a comment. Unless noted, calls follow the shape of the dose curve; as a rule, active = well fitted curve in the direction sought with a large enough effect; inconclusive = small, poorly fitted or top-dose-only effect, or another doubt; inactive = no such curve, though single readings can be large; an effect the other way counts as inactive or inconclusive.
SMILES,PKM2 act,TrxR1 substrate,GALK inh,rTrxR1 inhibitor,PI4K2A inh
O=C(NCCc1c[nH]c2ccccc12)OCc1cn(-c2cccc(Cl)c2)nn1,x,x,x,x,n
COc1ccc(NC(=S)Nc2ncccc2C)c(OC)c1,n,n,n,1.78µM,n
CCOC(=O)c1c2c(n(-c3ccc(OC)cc3)c1C)C(=O)C(=O)c1ccccc1-2,x,56µM,x,u,u
COC(=O)CNC(c1ccccc1)c1cc(Br)ccc1NC(=O)CCN1CCOCC1 (stereo unspecified),n,n,n,2.24µM,n
Brc1ccc(OCc2nnnn2-c2ccccc2)cc1,25.1µM,n,n,n,n
Cc1ccc(N(NC(=O)C(O)(c2ccccc2)c2ccccc2)C(=O)CCl)cc1,n,n,n,7.08µM,n
COc1ccc(S(=O)(=O)c2c(N)n(Cc3ccco3)c3nc4ccccc4nc23)cc1,28.2µM,n,n,u,u
O=C(NCc1cccc(F)c1)c1ccc(CS(=O)c2ccccc2Cl)o1 (stereo unspecified),x,n,x,n,n
O=C(c1ccco1)N1CCN(S(=O)(=O)c2ccc(Br)s2)CC1,u,n,n,10µM,n
CCc1c(C(=O)NCc2ccccc2Cl)[nH]c(C)c1C(C)=O,n,n,n,n,n
O=C(NCc1nnc2c(C(F)(F)F)cc(Cl)cn12)c1ccco1,14.1µM,n,n,n,n
CC(=O)n1cc(N(C(=O)CCl)c2ccc(C)cc2)c2ccccc21,n,n,n,2µM,n
O=C(CCc1ccccc1)N[C@H]1[C@H](OCc2ccccc2)CCC[C@@]12C(=O)N(Cc1ccccc1)c1ccc(-c3ccsc3)cc12,x,x,x,x,n
COCCSc1ccccc1C(=O)Nc1cc(C)on1,31.6µM,n,n,n,n
O=C1CC(c2ccco2)Sc2nc3ccccc3n21 (stereo unspecified),n,n,n,13µM,n
CC1=C(C)C(=O)N(c2ccccn2)C1=O,n,n,n,n,n
CN1CCN(S(=O)(=O)c2ccc3c(c2)OCCO3)CC1,n,n,n,n,n
O=C(Nc1cccc(S(=O)(=O)NC2=NCCCCC2)c1)c1cc(-c2ccco2)nc2ccccc12,n,n,n,50.1µM,u
Cc1ccc(-c2cc(-c3nnc4sc(COc5ccccc5)nn34)[nH]n2)cc1,x,x,x,x,n
C#CCN1CC(N(C)CCOC(=O)c2cccs2)CS1(=O)=O (stereo unspecified),x,x,x,x,n
Oc1c(C(c2ccc(Cl)cc2)N2CCCC2)cc(Cl)c2cccnc12 (stereo unspecified),n,n,n,50µM,n
COc1ccc(OCc2nnnn2-c2ccccc2)cc1,n,n,n,n,n
O=C(Nc1ccc(O)cc1C(=O)O)c1ccc2c(c1)C(=O)N(Cc1ccco1)C2=O,n,n,n,n,n
CCOC(=O)C1(C)Oc2ccccc2C(c2ccc(OC)cc2)=C1C(=O)OC (stereo unspecified),x,n,x,n,n
O=C(c1ccccc1NS(=O)(=O)c1ccc([N+](=O)[O-])cc1[N+](=O)[O-])N1O[C@@H]2C=C[C@H]1C2,x,n,x,3.16µM,n
SMILES,PKM2 act,TrxR1 substrate,GALK inh,rTrxR1 inhibitor,PI4K2A inh
O=c1c(C(c2ccc(Cl)cc2)c2c(O)nc3n(c2=O)CCCS3)c(O)nc2n1CCCS2,n,n,n,u,n
O=C(Nc1ccc(OC(F)F)cc1)c1nc(S(=O)(=O)Cc2ccccc2F)ncc1Cl,x,n,x,3.5µM,x
CN(C(=O)COC(=O)c1ccc(C(C)(C)C)cc1)C1CCS(=O)(=O)C1 (stereo unspecified),x,n,x,n,n
CC(=O)Nc1cccc(C(=O)OCC(=O)NC2CCCCCCC2)c1,x,n,x,n,n
COc1ccc(NC(=O)Cn2c(=O)n(Cc3ccco3)c(=O)c3sc4ccccc4c32)cc1OC,x,n,x,n,n
COc1ccc2nc(NC(=O)c3cc(C)oc3C)sc2c1,n,n,n,n,n
CC(=O)O[C@@H]1[C@@H](O)CN[C@@H]1Cc1ccccc1,x,n,x,39.8µM,x
O=C(O)c1ccccc1SC1CC(=O)N(c2ccc3c(c2)OCO3)C1=O (stereo unspecified),n,n,n,40µM,n
